# Experimental data from PubChem BioAssay (EPA / NIEHS).
# Results filed as inconclusive are left out. Active and inactive are the calls of the source. Rule for the calls, unless noted: active = hit-call score of the fitted dose curve at least 0.9, where 1 is the maximum; inactive = score below 0.9.
# Legend:
# [1] = CCTE_Shafer_MEA_dev_LDH: CCTE's Lactate Dehydrogenase Assay for Cytotoxicity in the Neural Network Formation Assay, Shafer Lab (AID 2284068; active = hit-call score of the fitted dose curve at least 0.9, where 1 is the maximum;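 note: exposure for twelve days from plating with re-dosing on DIV 5 and 9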)
# Summary of the method: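 Developing rat cortical networks on MEA plates are exposed to compound for 12 days from plating. LDH activity is measured spectrophotometrically, with DMSO as baseline.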
# [2] = UKN5_HCS_SBAD2_neurite_outgrowth: University of Konstanz (UKN) Leist Lab Neurite Outgrowth Assay in human iPSC-derived immature Dorsal Root Ganglia Neurons (UKN5) (AID 2284070); settings: actives raise or lower the signal
# Summary of the method: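 Cryopreserved SBAD2 peripheral neurons were seeded at 100.000 cells/cm2 in N2-S/KSR medium containing CHIR99021, SU5402 and DAPT, then exposed to compounds for 24 h. Neurite area from calcein-AM high-content imaging was fitted bidirectionally against DMSO.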
# [3] = CCTE_Shafer_MEA_dev_AB: CCTE's Alamar Blue Assay for Cytotoxicity in the Neural Network Formation Assay, Shafer Lab (AID 2284083; active = hit-call score of the fitted dose curve at least 0.9, where 1 is the maximum;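 note: resazurin reduction fluorescence as viability of cultured neurons; twelve days of exposure from plating with re-dosing on DIV 5 and 9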)
# Summary of the method: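 Cytotoxicity companion to the developmental MEA: primary rat cortical neurons, 12-day exposure starting day 0, compound refreshed DIV 5 and 9; resazurin fluorescence, fitted against DMSO vehicle.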
# [4] = CCTE_Shafer_MEA_dev_mutual_information_norm: CCTE's Neural Network Formation Assay for Mutual Information Normalization, Shafer Lab (AID 2284091)
# Summary of the method: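 Exposure of primary rat cortical neurons began at plating and ran to DIV 12, with full media and treatment renewal after DIV 5 and 9 recordings. Mutual information AUC (DIV 5–12) was analysed for loss versus DMSO.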
# [5] = CCTE_Shafer_MEA_dev_correlation_coefficient_mean: CCTE's Neural Network Formation Assay for Mean Correlation Coefficient, Shafer Lab (AID 2284093);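 note: well mean pairwise spike train correlation integrated as AUC over recording days 5 to 12; potency fitted for loss of correlation relative to DMSO vehicle wells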
# Summary of the method: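 Extracellular firing from rat cortical networks on 48-well MEAs, DMSO-referenced, negative fitting direction. Compound present from plating to DIV12; mean pairwise correlation per well integrated over DIV5–12 recordings by trapezoidal AUC.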
# [6] = UKN4_HCS_LUHMES_neurite_outgrowth: University of Konstanz (UKN) Leist Lab Neurite Outgrowth Assay in human LUHMES cells (UKN4) (AID 2284206); settings: actives raise or lower the signal
# Summary of the method: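 Read-out: calcein-AM neurite area by high-content fluorescence imaging, with Hoechst H-33342 viability counterstain, after 24 h chemical exposure of day-2 differentiated LUHMES cells. Activity fitted bidirectionally against DMSO baseline.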
# [7] = IUF_NPC1b_proliferation_BrdU_72hr: Leibniz Research Institute for Environmental Medicine (IUF) 72-hour Neural Progenitor Cell Bromodeoxyuridine (BrdU) Proliferation Assay (NPC1b) (AID 2284207)
# Summary of the method: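 Neural progenitor spheres of human fetal origin are treated for three days; BrdU added for the last 16 h is quantified by luminescence ELISA, with DMSO as baseline and EGF/FGF omission as positive control.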
# [8] = UKN4_HCS_LUHMES_cell_viability: Viability Assessment in the University of Konstanz (UKN) Leist Lab Neurite Outgrowth Assay in human LUHMES cells (UKN4) (AID 2284232)
# Summary of the method: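 Day-2 differentiated LUHMES, 30000 cells/well, dosed ~30 min–2 h post-seeding; 24 h treatment incl. staining; Hoechst H-33342 + calcein-AM at 23.5 h; HCS imaging; DMSO-normalized, bidirectional fit.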
# [9] = UKN2_HCS_IMR90_cell_viability: Viability Assessment in the University of Konstanz (UKN) Leist Lab Neural Crest Cell Migration Assay in human induced IMR90 Pluripotent Stem Cells (UKN2) (AID 2284233);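 note: viability of neural crest cells differentiated from IMR90 iPSC measured by calcein-AM fluorescence imaging; cells exposed to compound for 24 h after a 24 h migration phase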
# Summary of the method: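 cMINC format, iPSC-derived neural crest (IMR90); 24 h migration (EGF/FGF, N2-S), then 24 h toxicant. Calcein-AM/H-33342 stain 30 min; fluorescence intensity by HCS; DMSO-normalised, bidirectional fitting.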
# [10] = IUF_NPC2c_oligodendrocyte_migration_120hr: Leibniz Research Institute for Environmental Medicine (IUF) 120-hour Neural Progenitor Cell Migration Assay for Oligodendrocyte Migration (NPC2c) (AID 2284297);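 note: O4-positive oligodendrocyte migration distance divided by radial glia migration distance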
# Summary of the method: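 Human fetal neural progenitor spheres (0.3 mm) are plated on poly-D-lysine/laminin in N2 differentiation medium and exposed for 120 h, with half-medium renewal at day 3. Oligodendrocyte (O4+) migration distance comes from ICC imaging, normalised to radial glia migration.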
# [11] = IUF_NPC2a_radial_glia_migration_120hr: Leibniz Research Institute for Environmental Medicine (IUF) 120-hour Neural Progenitor Cell Migration Assay for Radial Glia Migration (NPC2a) (AID 2284298)
# Summary of the method: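 Human fetal-cortex neural progenitor spheres (0.3 mm) plated on poly-D-lysine/laminin in N2 differentiation medium, exposed 120 h at 37C with half-medium renewal at day 3. Radial glia migration distance (um) measured from Hoechst-stained nuclei images; DMSO baseline.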
# [12] = IUF_NPC2a_radial_glia_migration_72hr: Leibniz Research Institute for Environmental Medicine (IUF) 72-hour Neural Progenitor Cell Migration Assay for Radial Glia Migration (NPC2a) (AID 2284299)
# Summary of the method: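 Readout: mean of four manual brightfield measurements of radial glia migration distance (um) at 72 h. hNPC spheres (0.3 mm) exposed to 7 compound concentrations plus solvent control on PDL/laminin, 37C, 5% CO2; activity fitted relative to DMSO.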
# [13] = IUF_NPC2b_neuronal_migration_120hr: Leibniz Research Institute for Environmental Medicine (IUF) 120-hour Neural Progenitor Cell Migration Assay for Neuron Migration (NPC2b) (AID 2284300)
# Summary of the method: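 0.3 mm hNPC spheres on poly-D-lysine/laminin in N2 differentiation medium exposed 120 h, half-medium refresh day 3; 7 concentrations, DMSO max 0.1%. Neuron (TUBB3) distance from sphere core by ICC imaging, normalised to radial glia migration.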
# [14] = IUF_NPC3_neuronal_differentiation_120hr: Leibniz Research Institute for Environmental Medicine (IUF) 120-hour Neuronal Differentiation Assay (NPC3) (AID 2284301)
# Summary of the method: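 Neuronal differentiation of primary human neural progenitors measured by high-content imaging: percent TUBB3+ of Hoechst+ nuclei within migrated area at 120 h, seven-point serial dilution plus solvent control, gain or loss relative to DMSO.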
# [15] = IUF_NPC5_oligodendrocyte_differentiation_120hr: Leibniz Research Institute for Environmental Medicine (IUF) 120-hour Oligodendrocyte Differentiation Assay (NPC5) (AID 2284304; active = hit-call score of the fitted dose curve at least 0.9, where 1 is the maximum;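 note: primary human fetal neural progenitor spheres plated to migrate and differentiate; share of O4-positive cells among Hoechst nuclei found by CNN image analysis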)
# Summary of the method: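 Human fetal neural progenitor spheres (0.3 mm) plated on poly-D-lysine/laminin in N2 differentiation medium and exposed for 120 h at 7 concentrations, with half-medium renewal at day 3. O4-positive cells identified by CNN, expressed as percent of Hoechst nuclei.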
# [16] = IUF_NPC4_neurite_area_120hr: Leibniz Research Institute for Environmental Medicine (IUF) 120-hour Neuronal Morphology Assay for Neurite Area (NPC4) (AID 2284305; active = hit-call score of the fitted dose curve at least 0.9, where 1 is the maximum)
# Summary of the method: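 Endpoint at 120 h: automated imaging of TUBB3/Hoechst-stained differentiating human neural progenitor spheres, neurite area per neuron from skeletonization. DMSO solvent control, not above 0.1%, set the baseline; medium was half-replaced on day 3.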
# [17] = IUF_NPC2-5_cytotoxicity_72hr: Cytotoxicity Assessment at 72 hours in the Leibniz Research Institute for Environmental Medicine (IUF) Neural Progenitor Cell Migration and Differentiation Assay for Cytotoxicity (NPC2-5) (AID 2284306; active = hit-call score of the fitted dose curve at least 0.9, where 1 is the maximum;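 note: LDH release into supernatant measured by resorufin fluorescence marking membrane damage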)
# Summary of the method: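 Primary human neural progenitor spheres migrate and differentiate on laminin. Compound is present from the start of differentiation, with DMSO kept at or below 0.1%. At 72 h, supernatant LDH is quantified fluorometrically, with values fitted in the positive direction.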
# [18] = IUF_NPC2-5_cytotoxicity_120hr: Cytotoxicity Assessment at 120 hours in the Leibniz Research Institute for Environmental Medicine (IUF) Neural Progenitor Cell Migration and Differentiation Assay (NPC2-5) (AID 2284307; active = hit-call score of the fitted dose curve at least 0.9, where 1 is the maximum)
# Summary of the method: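 Human fetal (GW 16-19) neural progenitor spheres (0.3 mm) plated on poly-D-lysine/laminin in N2 differentiation medium, exposed 120 h with half-medium renewal at day 3; 7 concentrations plus solvent control, DMSO ≤0.1%. LDH release in supernatant read by resorufin fluorescence.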
# [19] = IUF_NPC2-5_cell_number_120hr: Cell Number Assessment at 120 hours in the Leibniz Research Institute for Environmental Medicine (IUF) Neural Progenitor Cell Migration and Differentiation Assay (NPC2-5) (AID 2284308);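 note: count of Hoechst-stained nuclei in migration zone around plated human neural progenitor spheres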
# Summary of the method: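 Human fetal neural progenitor spheres (0.3 mm) plated on poly-D-lysine/laminin in N2 differentiation medium, exposed five days across 7 concentrations with half-medium refresh at day 3. Hoechst-positive nuclei counted in migration area at 120 h, relative to DMSO.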
# [20] = IUF_NPC2-5_viability_120hr: Viability Assessment at 120 hours in the Leibniz Research Institute for Environmental Medicine (IUF) Neural Progenitor Cell Migration and Differentiation Assay (NPC2-5) (AID 2284312)
# Summary of the method: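 Human fetal (GW 16-19) neural progenitor spheres of 0.3 mm were plated on poly-D-lysine/laminin in N2 differentiation medium and exposed from day 0 for 120 h, with half-medium refresh at day 3. Viability was read as alamar blue resazurin-to-resorufin fluorescence against DMSO.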
# [21] = IUF_NPC1_cytotoxicity_72hr: Cytotoxicity Assessment at 72 hours in the Leibniz Research Institute for Environmental Medicine (IUF) Neural Progenitor Cell Proliferation Assay (NPC1) (AID 2284332; active = hit-call score of the fitted dose curve at least 0.9, where 1 is the maximum;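 note: rising LDH signal means more cytotoxicity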)
# Summary of the method: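 LDH in supernatant, resazurin→resorufin fluorescence (RFU), 72 h exposure, no re-dosing. Cells: primary hNPC spheres, one per well, EGF+FGF medium, 37C/5% CO2, pH 7.2-7.6. Fit: positive direction vs baseline and dynamic range.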
smiles,measurement,setting,value
Brc1ccc(Oc2cc(Br)c(Br)cc2Br)c(Br)c1,AC50,[1],11.9 µM (active)
same,outcome,[2],inactive
same,AC50,[3],13.6 µM (active)
same,outcome,[4],inactive
same,AC50,[5],10 µM (active)
same,AC50,[6],13.4 µM (active)
same,outcome,[7],inactive
same,outcome,[8],inactive
same,outcome,[9],inactive
same,outcome,[10],inactive
same,outcome,[11],inactive
same,outcome,[12],inactive
same,outcome,[13],inactive
same,outcome,[14],inactive
same,outcome,[15],inactive
same,outcome,[16],inactive
same,outcome,[17],inactive
same,outcome,[18],inactive
same,outcome,[19],inactive
same,outcome,[20],inactive
same,outcome,[21],inactive
